Source: PubChem (National Center for Advancing Translational Sciences (NCATS))
HADH2 inhib = blocks human hydroxyacyl-CoA dehydrogenase type II | recombinant HADH2, NADH fluorescence, beta-hydroxybutyryl-CoA | Potency, µM (top dose mostly 57.1 µM), without a hit: top-dose activity change, negative = inhibition, most hits filed as inhibitors | 73,000 tested, 3.4% active | AID 886; also: potency is read from the fitted curve at half-maximal effect; % is scaled to controls: 0 for no effect and ±100 for the full control effect; nearly all actives have a fitted effect of over 60% in size
Target sequence (Q99714 whole entry, looked up, one chain of several): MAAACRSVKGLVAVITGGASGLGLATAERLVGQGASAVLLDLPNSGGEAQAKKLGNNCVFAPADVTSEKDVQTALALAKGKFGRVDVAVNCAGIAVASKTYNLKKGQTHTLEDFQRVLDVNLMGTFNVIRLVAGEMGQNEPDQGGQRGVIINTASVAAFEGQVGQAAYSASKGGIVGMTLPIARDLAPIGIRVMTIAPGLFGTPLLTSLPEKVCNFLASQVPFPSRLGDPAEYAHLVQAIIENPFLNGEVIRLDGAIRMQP
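His-tagged recombinant enzyme from E. coli, 20 nM, preincubated 15 min RT with compound; reaction started with 1 mM NAD+ and 90 uM beta-hydroxybutyryl-CoA in 100 mM Tris-HCl pH 9.0. NADH fluorescence (ex 360/em 450) read over 4 min; last-minus-first difference.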
AID923 = qHTS Assay for Allosteric/Competitive Inhibitors of Caspase-1: Spectroscopic Profiling in AFC Spectral Region; 75,000 tested, 1.1% active; Potency, µM (titrated, usually from 57.5 µM), without a hit: top-dose fluorescence increase, most hits filed as activators; compound fluorescence, AFC spectral region (405/520 nm); AID 923, 2007; also: potency is read from the fitted curve at half-maximal effect; 0% is about no effect
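Compound autofluorescence profiled at 405 nm ex/520 nm em during kinetic caspase 1 run (50 nM enzyme, 5 uM Ac-WEHD-AFC, HEPES pH 7.5, 10 mM DTT). Titration up to 57 uM; baseline from regression intercept, normalized to AFC standard curve.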
HSD17B inhib = inhibitors of human HSD17B10 dehydrogenase. Q99714. Potency, µM (top dose mostly 57.1 µM), inactives show top-dose activity change, negative = inhibition, hits mostly inhibitors. 75,000 tested, 7.6% active. recombinant HSD17B10, NADH fluorescence kinetic;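 also: the protocol describes HADH2 (HSD17B10) and not the HSD17B4 of the title; potency is read from the fitted curve at half-maximal effect; % is scaled to controls: 0 for no effect and ±100 for the full control effect; nearly all actives have a fitted effect of over 70% in size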
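20 nM HADH2, pH 9.0 Tris/Tween; cpd preinc 15 min RT; start w/ 1 mM NAD+ + 90 uM b-hydroxybutyryl-CoA; kinetic fluor ex360/em450 q30s x 4 min; delta last-first.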
CRE Fsk mod = modulators of forskolin-stimulated CRE signaling in CHO cells; CHO CRE-bla reporter (cAMP response element driving beta-lactamase), forskolin EC10, beta-lactamase ratio; AID 662; 71,000 tested, 2.5% active; Potency, µM (series often up to 38.2 µM), inactives show at the highest dose activity change, negative = inhibition, usual class: activators; active = well fitted activation curve with a large enough effect in the signal ratio, with a control signal flat, not every such curve was filed as active; inconclusive = small, poorly fitted or top-dose-only effect, or effect the other way, or a change in a side signal; the % refers to the signal ratio; also: potency is read from the fitted curve at half-maximal effect; % of control where 0% means no effect
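CRE-bla CHO reporter cells treated with compound titration plus EC10 NKH 477 (water-soluble forskolin), incubated 3 h at 37 °C; CCF4 loading 2 h at room temperature, 460/530 nm emission ratio read, AC50 values derived for positive or negative modulators.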
4MU fluor = compound fluoresces in the 4-MU spectral region | compound autofluorescence, 340/450 nm, 4-MU equivalents; active compounds read high | max dye-equivalent concentration, M | 59,000 tested, 11% active; in the data active = max dye-equivalent concentration above about 10 nM; inconclusive = mostly about 1.1 nM to 9.6 nM
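Compounds in 100 mM Tris, pH 8.0, incubated 15 min at room temperature, then fluorescence read at 340 nm excitation/450 nm emission. Signal converted to 4-MU dye-equivalent concentration using an on-plate six-point 4-MU standard curve.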
A350 fluor = A350 region autofluorescence. Compound autofluorescence, 340/450 nm, Alexa 350 dye-equivalents; active compounds read high. max dye-equivalent concentration, M. 59,000 tested, 11% active; in the data active = max dye-equivalent concentration above about 10 nM; inconclusive = mostly about 1.1 nM to 9.6 nM
An asterisk follows results filed as active; i = inactive; ? = inconclusive; / = not tested or not shown; [ ] = remark or other dose. Most compounds without a hit are left out; they make up all but 14% or so of the library. Unless noted, calls follow the shape of the dose curve; as a rule, active = well fitted curve in the direction sought with a large enough effect; inconclusive = small, poorly fitted or top-dose-only effect, or another doubt; inactive = no such curve, though single readings can be large; an effect the other way counts as inactive or inconclusive.

SMILES	HADH2 inhib	AID923	HSD17B inhib	CRE Fsk mod	4MU fluor	A350 fluor
CCN1C(C)=C(C(=O)OC)C(c2ccccc2)N2C(=O)[C@](O)(C(=O)OC)C(c3ccccc3)C(C(C)=O)=C12 (stereo partly drawn)	11%[11.4 µM]	-1%[11.5 µM]	6%[11.4 µM]	/	/	/
O=C(CCN1CCc2ccccc2C1)c1ccc2c(c1)OCCO2	-26%	1%	6%	?	i	i
CCOC(=O)Cc1cc(=O)n2[nH]c(C)c(-c3ccc(OC)cc3)c2n1	-1%	0%	?	8%	i	?
O=C(Nc1ccccc1-c1nnn(CC(=O)N2CCCc3ccccc32)n1)c1ccco1	-11%	0%	32µM*	29%	i	i
c1ccc(SCc2nc3ccccc3[nH]2)nc1	/	/	/	/	i	?
Clc1ccccc1OCCn1ccnc1	11%	3%	?	-1%	2.3e-08M*	2.3e-08M*
Clc1ccccc1-c1nnc2sc(-c3ccc4c(c3)OCO4)nn12	1.3µM*	0%	32µM*	?	?	?
Cc1cnc(CNc2ccnc(-c3c(C)noc3C)n2)cn1	-9%	0%	-7%	?	i	i
Cc1cc(F)ccc1S(=O)(=O)Nc1ccccc1C(=O)Nc1ncn[nH]1	14%	0%	25µM*	1%	1.3e-07M*	1.2e-07M*
CCCC[C@]1(C2CCCC2)Cc2cc(OCC(=O)O)c(Cl)c(Cl)c2C1=O	10%	-1%	?	11%	i	i
COc1ccc(N(C)C(=O)CCC(=O)Nc2ccc3nc(N4CCOCC4)cc(C)c3c2)c(OC)c1	25µM*	0%	25µM*	?	5.3e-07M*	4.9e-07M*
O=c1c2ccccc2nc(SCc2cn3ccsc3n2)n1-c1ccccc1F	10%	-2%	-2%	5µM*	i	i
Clc1ccc(-c2nnc3sc(-c4ccc(Br)o4)nn23)c(Cl)c1	3%	-2%	4%	?	i	i
Cc1cc(C)n2cc(CSC3=NCCS3)nc2n1	32µM*	0%	32µM*	?	2.6e-08M*	3.3e-08M*
c1ccc2c(c1)CCN(Cc1nnnn1Cc1ccc3c(c1)OCO3)C2	6%	-2%	-7%	-19%	i	i
COc1ccc(N(C)C(=O)Nc2ccc3c(c2)nnn3C)cc1	12%	1%	20µM*	0%	i	i
COCCCNC(=O)c1ccccc1NS(=O)(=O)c1ccc(C)cc1	-15%	1%	32µM*	11%	i	i
Cc1nn(Cc2ccccc2Cl)c(C)c1N	2%	1%	15%	?	i	i
COc1ccc(CCNc2nnc(Sc3nnnn3-c3ccccc3)s2)cc1OC	1%	0%	2%	10µM*	i	i
CCN(CC)CCCCn1c(-c2ccccc2)nc2c(NCc3ccccc3)nc(C)nc21	-26%	0%	25µM*	-11%	/	/
N[C@H](COP(=O)(O)O)C(=O)O	-7%	/	/	0%	?	?
c1ccc2c(-c3nc(C4CCCCC4)no3)cc(-c3ccncc3)nc2c1	-21%	-1%	-1%	17%	2.3e-08M*	2.1e-08M*
COc1ccccc1OC[C@H](O)CO	-3%[25.6 µM]	-3%[25.7 µM]	4%[25.6 µM]	-9%[17.1 µM]	i	i
CCOC(=O)c1sc2ncnc(OC)c2c1C	12%	1%	?	?	3.7e-08M*	1e-08M*
COC(=O)Cn1cnc2c(C#N)c3n(c2c1=O)CCCCC3	-8%	1%	5%	3%	i	i
